# Test results as given in PubChem BioAssay (NCATS).
# Records with an inconclusive call do not appear. Active and inactive are the calls of the source. Unless noted, the call rests on the fitted dose curve; in most records, active means well fitted curve in the direction sought with a large enough effect; inconclusive means small, poorly fitted or top-dose-only effect, or another doubt; inactive means no such curve, though single readings can be large; an effect the other way counts as inactive or inconclusive.
# Tests used:
# [1] = qHTS profiling of the MIPE4 collection as inhibitors of Plasmodium falciparum (3D7) proliferation (AID 743344; call rule not given here;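 further: scaled between DMSO vehicle wells and 0.29 µM artemisinin as full inhibition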); details: P. falciparum 3D7 in erythrocytes, SYBR Green DNA fluorescence, 72 h; at 28.5 µM unless noted
# Procedure, shortened: (§1)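 Parasite DNA was quantified by SYBR Green I fluorescence (ex 485, em 535 nm) after overnight lysis in saponin/Triton buffer at room temperature. Cultures at 0.3% parasitemia and 2.5% hematocrit were first exposed to compound for 72 h at 37 C; signals were normalised to artemisinin (0.29 uM) and vehicle wells.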
# [2] = qHTS profiling of the MIPE4 collection as inhibitors of Plasmodium falciparum (DD2) proliferation (AID 743345; call rule not given here); details: P. falciparum Dd2 in erythrocytes, SYBR Green DNA, 72 h; at 28.5 µM unless noted
# Procedure, shortened: as §1
# [3] = qHTS profiling of the MIPE4 collection as inhibitors of Plasmodium falciparum (DD2) proliferation (Rep 2) (AID 743346; call rule not given here); details: P. falciparum Dd2 in erythrocytes, SYBR Green DNA, 72 h; at 28.5 µM unless noted
# Procedure, shortened: as §1
# [4] = qHTS profiling of the MIPE4 collection as inhibitors of Plasmodium falciparum (HB3) proliferation (AID 743347; call rule not given here;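 further: plate controls were DMSO vehicle wells for no effect and artemisinin wells for full effect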); details: P. falciparum HB3 in erythrocytes, SYBR Green DNA, 72 h; at 28.5 µM unless noted
# Procedure, shortened: as §1
# [5] = High-throughput drug toxicity screening in the BPDCN cell line Gen2.2 (AID 1224824; call rule not given here;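 further: cells exposed to compounds for 48 h before reading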); details: Gen2.2 BPDCN cells; at 45.8 µM (top of the series) unless noted
# Procedure, shortened: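 Seed 500 exponentially growing Gen2.2 cells/well; add compounds by pin tool; incubate 48 h, 37 °C, 5% CO2; add CellTiter-Glo, 15 min RT; read luminescence. % activity vs DMSO (100%) and bortezomib (0%).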
# [6] = qHTS assay for measurement of the activity of small molecule inhibitors on Zika virus induced Caspase-3 activity in human astrocytoma cells (AID 1224859);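 further: plate controls were ZIKV-infected untreated cells for no effect and uninfected cells for full effect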
# Procedure, shortened: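 Luminescence read-out (Caspase-Glo 3/7, 30 min RT) of caspase activity in SNB-19 cells infected 6 h with ZIKV, 2 FFU/cell, after 1 h compound pretreatment; % inhibition from induction normalised to uninfected (0%) and infected (100%) wells.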
# [7] = qHTS Screen of the MIPE 4.0 Collection Against Ewings Sarcoma (EW8) (AID 1259255);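 further: 100% = DMSO-treated cells and 0% = medium-only wells without cells; nearly all actives have a fitted effect of over 35% in size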
# Procedure, shortened: (§2)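 Dose series incubated 48 h with cells in RPMI plus 5% FBS, glutamine and penicillin/streptomycin; cell viability then quantified via CellTiter-Glo.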
# [8] = qHTS Screen of the MIPE 4.0 Collection Against Ewings Sarcoma (TC32) (AID 1259256); further: nearly all actives have a fitted effect of over 45% in size; further: potency means the concentration at half of the fitted maximal effect
# Procedure, shortened: as §2
# [9] = qHTS assay for measurement of the activity of small molecule inhibitors on Zika virus induced Caspase-3 activity in human iPSC derived neural progenitor cells (hNPCs) (AID 1224857); further: nearly all actives have a fitted effect of over 65% in size; further: potency means the concentration at half of the fitted maximal effect
# Procedure, shortened: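 hNPCs seeded 350 cells/well, cultured 16–20 h; compounds added 1 h before ZIKV (2 FFU/cell), 37 C 6 h. Caspase-Glo 3/7 luminescence after 30 min RT; % inhibition from induction scaled to uninfected (0%) and infected (100%) wells.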
# [10] = qHTS Screen of the MIPE 4.0 Collection Against Ewings Sarcoma (RDES) (AID 1259252);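 further: 100% = DMSO-treated cells and 0% = medium-only wells without cells; nearly all actives have a fitted effect of over 35% in size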
# Procedure, shortened: as §2
# [11] = qHTS Screen of the MIPE 4.0 Collection Against Ewings Sarcoma (TC71) (AID 1259253);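 further: 100% = DMSO-treated cells and 0% = medium-only wells without cells; nearly all actives have a fitted effect of over 40% in size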
# Procedure, shortened: as §2
# [12] = qHTS profiling for inhibitors of Plasmodium falciparum (HB3) proliferation (AID 743324); details: Plasmodium falciparum HB3 blood-stage proliferation; at 28.7 µM (top of the series);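 further: 100% = DMSO vehicle wells and 0% = artemisinin-treated control wells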
# Procedure, shortened: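 SYBR Green fluorescence (485 ex/535 em) of lysed cultures, incubated overnight at room temperature in the dark, quantifies parasite DNA. Infected erythrocytes at 0.3% parasitemia and 2.5% hematocrit were exposed 72 h; values normalized to DMSO and 0.29 uM artemisinin controls.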
# [13] = Identifying Small Molecule Inhibitors of Pancreatic Cancer Stem Cells (A2780, Spheroid) (AID 1259357); details: Potency: A2780 spheroid viability;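 further: spheroids pre-formed over 14 days in stem cell medium on hydrogel; compound exposure lasted 48 h before the ATP luminescence read; 100% = DMSO treated cells and 0% = wells without cells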
# Procedure, shortened: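 Luminescent ATP readout (CellTiter-Glo) quantifies surviving cells after a 48 h drug incubation. Normalization uses DMSO wells as no inhibition and media-only wells as full inhibition; bortezomib served as positive control.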
# [14] = Identifying Small Molecule Inhibitors of Pancreatic Cancer Stem Cells (SN12C, Adherent) (AID 1259358);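 further: cell survival measured after 48 h of compound exposure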
# Procedure, shortened: (§3)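 Endpoint: ATP-based luminescence, 48 h drug exposure. Bortezomib at 9.2 uM final as full-kill control; DMSO vehicle as negative control; activity normalized between vehicle and cell-free wells.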
# [15] = Identifying Small Molecule Inhibitors of Pancreatic Cancer Stem Cells (A278, Adherent) (AID 1259361);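 further: viability read after 48 h compound exposure; 100% = DMSO-treated cells and 0% = cell-free media-only wells; nearly all actives have a fitted effect of over 35% in size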
# Procedure, shortened: as §3
SMILES,"parasite growth, % of DMSO control [1]","parasite growth remaining, % of DMSO control (lower = more inhibition) [2]","parasite growth, % of control (lower = inhibition) [3]","growth, % of control [4]","cell viability, % of control (lower = more cytotoxic) [5]",Potency [6],Potency [7],Potency [8],Potency [9],Potency [10],Potency [11],"remaining proliferation (% of control), lower = more inhibition [12]",Potency [13],Potency [14],IC50 (viability decrease) [15]
COc1ccc(-c2coc3cc(O)cc(O)c3c2=O)cc1,36.9%,99.4%,46.3%,15.1%,308%,inactive,inactive,inactive,,,,,,,
CC(C)(C)NC(=O)Nc1cccc(Nc2ncc(F)c(NC(C)(C)CO)n2)c1,5.44%,,7.73%,3.88%,235%,inactive,,2350 nM (active),inactive,,,,,,
CC=C(C)C(=O)O[C@H]1C(C)=C[C@]23C(=O)[C@@H](C=C(CO)[C@@H](O)[C@]12O)[C@H]1[C@@H](C[C@H]3C)C1(C)C,18.7%,,28.1%,21%,38.4%,inactive,,,inactive,,,,,,
C[C@H](NC(=O)C(=O)Nc1ccccc1C(C)(C)C)C(=O)N[C@@H](CC(=O)O)C(=O)COc1c(F)c(F)cc(F)c1F,73.8%,107%,49.8%,405%,200%,,inactive,inactive,2350 nM (active),inactive,,,,,
O=C(O)c1ccccc1C(=O)Nc1ccc(-c2ccccc2)cc1,,104%,,,156%,,inactive,,inactive,inactive,inactive,,,,
Nc1ncnc2c1ncn2[C@@H]1O[C@@H](CO)[C@H](O)[C@H]1O,103%,84.1%,114%,111%,235%,inactive,inactive,inactive,,inactive,inactive,,,,
CC(C)(C)COc1ccc(-n2cc(C(=O)O)cn2)cc1C#N,75%,,,,112%,,inactive,inactive,14800 nM (active),inactive,inactive,91.7%,inactive,inactive,inactive
Clc1cc(Cl)cc(CNc2ncncc2-c2ccc3c(c2)OCO3)c1,18.8%,47.6%,28.4%,10.2%,44.1%,inactive,,,inactive,,,,,,
COc1cccc([C@@H](C)NCCCc2ccccc2Cl)c1,6.27%,,,,172%,inactive,inactive,inactive,inactive,,,,,,
